Hit rate of the full screen: of about 16,000 compounds, about 5,800 (36%) were called active. Inconclusive results (about 23%) are left out. Some of the results follow. Unmarked numbers belong to inactive results. Calls follow the shape of the dose curve; as a rule, active = well fitted curve in the direction sought with a large enough effect; inconclusive = small, poorly fitted or top-dose-only effect, or effect the other way; inactive = no such curve, though single readings can be large or run the other way.
% is scaled to controls: 0 for no effect and ±100 for the full control effect.

In this experiment the target is Cytochrome P450 2C19 (Homo sapiens) (UniProt P33261). Briefly: Cytochrome panel assay with activity outcomes. The conditions noted are these: recombinant CYP, pro-luciferin dealkylation, luminescence, p450-cyp2c19; series mostly up to 57.1 µM; activity, negative = inhibition: at the top concentration.
Cytochrome P450 2C19 (Homo sapiens), sequence (P33261 whole entry, looked up): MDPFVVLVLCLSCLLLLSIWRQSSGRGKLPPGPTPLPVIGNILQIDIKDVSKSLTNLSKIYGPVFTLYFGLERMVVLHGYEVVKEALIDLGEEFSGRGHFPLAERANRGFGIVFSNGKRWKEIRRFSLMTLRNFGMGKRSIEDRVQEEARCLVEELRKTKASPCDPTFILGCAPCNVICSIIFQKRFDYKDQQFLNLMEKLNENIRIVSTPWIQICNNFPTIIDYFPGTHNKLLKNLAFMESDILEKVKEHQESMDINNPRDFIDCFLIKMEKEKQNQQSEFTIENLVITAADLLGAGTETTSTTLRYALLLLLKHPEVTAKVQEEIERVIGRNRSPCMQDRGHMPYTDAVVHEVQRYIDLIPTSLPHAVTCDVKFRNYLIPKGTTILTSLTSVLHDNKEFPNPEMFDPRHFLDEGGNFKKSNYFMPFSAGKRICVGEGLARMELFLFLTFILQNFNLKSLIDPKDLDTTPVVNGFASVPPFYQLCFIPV
Consider `Cc1ccc2nc(Nc3nc(-c4ccccc4)cc(=O)[nH]3)nc(C)c2c1`, for which the AC50 – broadly, the midpoint of the concentration-response curve, whichever way the signal moves – is 3.16 µM (active).

As for `C[N+]1(CCC[N+]2(C)C[C@H]3[C@H](C2)[C@H]2C=C[C@@H]3CC2)CCOCC1` (stereo not given in full), the activity, negative = inhibition was -6.43% [at 11.4 µM]. On the same count and under the same terms, the value for `Cc1nc2cnc(Nc3ccccc3)nc2n(C)c1=O` was -7.31%; that for `Cc1ccc(S(=O)(=O)N[C@H](C(=O)N2CCC(C(=O)NCC(=O)O)CC2)C(C)C)cc1` was -10.1%. On to `CC1=CC(=O)C=CC1(C)C(Cl)(Cl)Cl` (stereo not given), for which the AC50 was 25.1 µM (active).

On to `CCOC(=O)C1=C(C)NC2(O)c3ccccc3C(=O)C12O` (stereo not given), for which the “activity, negative = inhibition” value is -23.4%. As for `Cc1cc(C)nc(SCc2nnc(SCC(N)=O)n2Cc2ccco2)n1`, the “activity, negative = inhibition” value was -67.7%. Regarding `CCn1c(SCC(=O)Nc2sc3c(c2C(N)=O)CCC(C)C3)nnc1-c1ccco1` (stereo not given), the AC50 was 7.08 µM (active).

As for `O=c1c2ccccc2ncn1CCCSc1ccccc1`, the AC50 was 1.41 µM (active). Still for that read-out and setting: the value for `C=CCSC1=Nc2sccc2C2=NC(=O)CN12` was 7.94 µM (active). As for `CC(C)Oc1ccc2ccccc2c1C=O`, the AC50 is 10 µM (active). Same read-out and setting: the value for `S=C1SCN(Cc2ccccn2)CN1Cc1ccco1` was 2.24 µM (active); that for `CCCCCCCCSc1nnc(CSc2nc3nc(C)cc(C)n3n2)o1` was 7.94 µM (active). On to `CCc1ccc(OCC(=O)NNC(=O)CSc2ncnc3sc(C)c(C)c23)cc1`, for which the AC50 was 11.2 µM (active). Turning to `COc1cccc(Nc2ncc3nc(-c4ccccc4)c(=O)n(Cc4cccs4)c3n2)c1`, the “activity, negative = inhibition” value is -21%. As for `O=C1CSC(c2ccccc2F)N1c1cc(Cl)ccc1O` (stereo not given), the AC50 was 0.891 µM (active). For `Cc1cccc(CNc2cc(-c3ccc(N(C)C)cc3)ncn2)c1`, the AC50 was 3.16 µM (active).

Consider `O=C(O)CCCSc1ccccc1`, for which the activity, negative = inhibition was 31.6% [at 11.4 µM]. On the same count and under the same terms, the value for `O=C(O)c1cc(S(=O)(=O)N2CCCCC2)ccc1F` was -3.99%. Consider `O=C(Nc1cccc(F)c1)N1CC[C@@]2(CCCN(C(=O)c3cnccn3)C2)C1`, for which the “activity, negative = inhibition” value was 26.6%. As for `COC(=O)C1=C(C)Nc2ncnn2C1c1cccnc1` (stereo not given), the “activity, negative = inhibition” value is -24.7%. For the compound `O=C(O)CCC(=O)Nc1ccc2ccccc2c1`, the activity, negative = inhibition is -18.3% [at 11.4 µM]. With `CCCCCCCCCCCC1=C(O)C(=O)C=C(O)C1=O`, the “activity, negative = inhibition” value is -15.3%. Same read-out and setting: as for `NC[C@H](O)C1CCCCCCC1`, the figure is 7.64%. As to `O=C(CN1C(=O)c2cccc3cccc(c23)C1=O)N1CCCCCC1`, the “activity, negative = inhibition” value is 16.7%. `Cc1oc(-c2cccc(Cl)c2)[n+]([O-])c1C`: the “activity, negative = inhibition” value is -28.5%.

Turning to `COc1ccc(NC(=O)N2CC3(CCN(C(=O)c4ccco4)CC3)C2)cc1`, the “activity, negative = inhibition” value was -32.6%. In the case of `FC(F)(F)c1ccccc1-c1nc(NCc2cccs2)c2ccccc2n1`, the AC50 was 7.94 µM (active). On to `COc1cc(Cn2cnnn2)ccc1O`, for which the “activity, negative = inhibition” value was -23.8%.

Take `COc1cccc(-c2cc(NCc3ccccc3)ncn2)c1`: the AC50 is 7.94 µM (active). With `CC(C)COCC1CC2(CC(C)(c3csc(N)n3)OC2=O)C(=O)O1` (stereo not given), the AC50 is 15.8 µM (active). Take `CS(=O)(=O)N1CCC2(CC1)CN(Cc1nccs1)C2`: the “activity, negative = inhibition” value is -13.6%. Same read-out and setting: as for `CC(=O)N[C@H](Cc1ccc(O)cc1)C(=O)O`, the figure is -9.65% [at 11.4 µM]. Turning to `Cn1cc(/C=N/n2cnc3scc(-c4ccccc4)c3c2=O)c2ccccc21`, the AC50 is 8.91 µM (active). On the same count and under the same terms, as for `O=S(Cc1ccc(Br)cc1)Cc1nnc(SCc2ccc(Cl)cc2)n1-c1ccccc1` (stereo not given), the figure is 10 µM (active); as for `CCc1ccccc1NC(=O)c1ccc(-n2c(C)ccc2C)cc1`, 15.8 µM (active); as for `O=C(c1cc(C(F)(F)F)cc(C(F)(F)F)c1)N1CCC[C@@]2(CCN(Cc3ccccc3)C2)C1`, “inactive”. As to `Cc1c(S(=O)(=O)O)ccc(N=Nc2c(O)c(C(=O)O)cc3ccccc23)c1Cl`, the activity, negative = inhibition was 14.5% [at 11.4 µM]. In the case of `CN(C(=S)Nc1ccccc1F)C1(c2ccccc2Cl)CCCCC1=O` (stereo not given), the AC50 is 1.26 µM (active). Consider `COc1ccccc1N1CCN(CCCCNC(=O)c2ccc(-c3ccc(C(C)=O)cc3)cc2)CC1`, for which the half-maximal activity concentration (AC50) was 15.8 µM (active).

For the compound `Nc1ccc(S(=O)(=O)NCCS(=O)(=O)O)cc1`, the activity, negative = inhibition is 22.1% [at 11.4 µM]. Same read-out and setting: as for `O=C(O)c1nn(-c2ccccc2)ccc1=O`, the figure is -12%; as for `COc1ccc(CN(CCN(C)C)c2ccccn2)cc1`, 20.1%. Still for that read-out and setting: the value for `COCC(=O)N1CCC2(CC1)CN(c1ccccn1)C2` was 25.7%.

On to `COc1cc(OC)c(C#N)c(S(=O)(=O)Cc2ccccc2)c1`, for which the AC50 is 1.26 µM (active). Take `Cc1nc2c(n1C1CCCCC1)C(=O)c1ccccc1C2=O`: the AC50 is 2.82 µM (active). On the same count and under the same terms, the value for `CCOc1ccccc1Oc1coc2cc(OC)ccc2c1=O` was 2.82 µM (active). Take `O=C(O)Cc1ccc(O)c(O)c1`: the “activity, negative = inhibition” value was -5.87%.

Take `CO[C@@H]1COC(=O)C/C=C\[C@@H](C)[C@H](OC)COC(=O)[C@@H](C)COC(=O)C/C=C\[C@H]1C`: the activity, negative = inhibition is 4.43% [at 11.4 µM].

On to `CC[n+]1c(/C=C/Nc2ccccc2)oc2ccccc21`, for which the “activity, negative = inhibition” value is -22%.

The values are drawn from PubChem BioAssay AID1851 (National Center for Advancing Translational Sciences (NCATS), 2009).
